According to PubChem BioAssay AID2284182 (EPA ToxCast):
Inconclusive results are not listed. The source made the active and inactive calls. How the source made its calls: active means hit-call score of the fitted dose curve at least 0.9, where 1 is the maximum; inconclusive means response in the unintended direction; inactive means score below 0.9.

These molecules were tested against human Serotonin Receptor 5-HT7 Agonism, HTR7 (gene 3363) (UniProt P34969) (assay: ERF_FR_GPCR_hHTR7: Eurofins (ERF) G Protein-Coupled Receptor (GPCR) Radioligand Binding LeadHunter Assay for human Serotonin Receptor 5-HT7 Agonism).
Sequence of human Serotonin Receptor 5-HT7 Agonism, HTR7 (gene 3363) (P34969 whole entry, looked up): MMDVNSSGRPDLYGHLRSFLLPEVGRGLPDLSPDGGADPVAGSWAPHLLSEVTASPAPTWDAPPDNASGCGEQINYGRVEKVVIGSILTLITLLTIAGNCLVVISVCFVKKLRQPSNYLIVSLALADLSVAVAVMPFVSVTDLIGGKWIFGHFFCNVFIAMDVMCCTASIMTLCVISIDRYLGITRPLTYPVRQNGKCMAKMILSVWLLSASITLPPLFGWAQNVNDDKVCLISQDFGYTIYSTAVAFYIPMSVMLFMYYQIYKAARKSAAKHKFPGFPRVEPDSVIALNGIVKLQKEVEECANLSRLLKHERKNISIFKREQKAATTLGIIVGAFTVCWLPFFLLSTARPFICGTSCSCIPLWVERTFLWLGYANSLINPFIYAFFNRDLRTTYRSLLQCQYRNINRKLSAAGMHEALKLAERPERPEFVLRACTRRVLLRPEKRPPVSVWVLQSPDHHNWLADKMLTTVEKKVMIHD
Method: ERF_FR_GPCR_hHTR7 is a biochemical, single-readout assay that uses extracted gene-proteins in a cell-free assay. Measurements were taken 2 hour after chemical dosing in a 96-well plate. See 5-HT7 Human Serotonin GPCR Binding (Agonist Radioligand) Assay, Cerep.ERF_FR_GPCR_hHTR7 is an assay component calculated from the ERF_FR_GPCR_hHTR7 assay. It is designed to measure radioligand binding using a type of binding reporter as detected by scintillation counting with radiometry technology.Data from the assay component ERF_FR_GPCR_hHTR7 was analyzed at the assay endpoint, ERF_FR_GPCR_hHTR7, in the positive analysis fitting direction relative to DMSO as the negative control and baseline of activity. Using a type of binding reporter, gain-of-signal activity can be used to understand changes in binding as they relate to gene HTR7. To generalize the intended target to other relatable targets, this assay endpoint is annotated to the gpcr intended target family, where the subfamily is serotonin.
Human cells are incubated for 120 minutes at room tempreture with [3H]LSD ligand (2.3 nM) and serotonin as control inhibitor. Test Sample Requirements: Minimum for 1) Screen: 60 ul of 10 mM stock -OR- 1 mg (pre-weighed) for 10 uM final testing. 2) Dose Response: 90 ul of 10 mM stock -OR- 1 mg (pre-weighed) for a top concentration at 10 uM.
In the case of `O=C(/C=C/c1ccc(O)cc1)CC(=O)/C=C/c1ccc(O)cc1`, the AC50 is reported as 1.75 µM (active).
